Test results published in PubChem BioAssay (EPA / NIEHS).
The source made the active and inactive calls. Rule for the calls, unless noted: active = hit-call score of the fitted dose curve at least 0.9, where 1 is the maximum; inactive = score below 0.9.

Assays:
[1] = molecular target: Peroxisome proliferator-activated receptor gamma (Homo sapiens) (UniProt P37231); test: OT_PPARg_PPARgSRC1_1440: Odyssey Thera (OT) 24-hour Protein-Complementation Assay for Peroxisome Proliferator-activated Receptor Gamma/ SRC-1 Co-activator (AID 2283388; active = hit-call score of the fitted dose curve at least 0.9, where 1 is the maximum;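 note: nuclear to cytoplasmic ratio of reconstituted Venus YFP fluorescence in fixed imaged cells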)
Outline: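 Readout is the 488 nm N/C fluorescence ratio from fixed, Draq5-stained HEK293T cells after 24 h compound exposure. Cells carried transiently transfected PPARg and SRC-1 fused to Venus fragments, transfected 48 h before treatment.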

[2] = read-out: Tumor necrosis factor receptor superfamily member 6 (Homo sapiens) (UniProt P25445); test: LTEA_HepaRG_FAS: Life Technologies and Expression Analysis (LTEA) Assay for Fas cell surface death receptor (FAS) using HepaRG (AID 2283447); conditions: mRNA level, 48 h; actives raise or lower the signal
Outline: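 Differentiated human HepaRG cells, pre-cultured 48 h, were exposed in duplicate for 48 h to 8-point half-log concentrations (top 100 uM, 0.5% DMSO) in serum-free induction medium; FAS mRNA measured by qRT-PCR, normalized to ACTB/GAPDH/POLR2A, bidirectional fit versus DMSO.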

[3] = read-out: Cyclin D2 (CCND2), CCND2 (gene 894); test: LTEA_HepaRG_CCND2: Life Technologies and Expression Analysis (LTEA) Assay for Cyclin D2 (CCND2) using HepaRG (AID 2283449); conditions: mRNA level, 48 h; actives raise or lower the signal;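 note: CCND2 transcript measured by TaqMan qRT-PCR and normalised to three housekeeping genes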
Outline: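 In this HepaRG study, an eight-point concentration series (max 100 uM, 0.5% DMSO) is applied for 48 h. CCND2 mRNA change is derived by qRT-PCR normalised to ACTB, GAPDH and POLR2A.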

[4] = read-out: Cyclin Dependent Kinase Inhibitor 1A (CDKN1A), CDKN1A (gene 1026); test: LTEA_HepaRG_CDKN1A: Life Technologies and Expression Analysis (LTEA) Assay for Cyclin Dependent Kinase Inhibitor 1A (CDKN1A) using HepaRG (AID 2283450); conditions: mRNA level, 48 h; actives raise or lower the signal
Outline: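 Expression quantified by Fluidigm qRT-PCR with ACTB, GAPDH and POLR2A normalization, fitted bidirectionally against 0.5% DMSO. Cells: HepaRG, plated 48 h then treated 48 h in serum-free induction medium, top concentration 100 uM with half-log dilutions.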

[5] = read-out: catalase (CAT), CAT (gene 847); test: LTEA_HepaRG_CAT: Life Technologies and Expression Analysis (LTEA) Assay for catalase (CAT) using HepaRG (AID 2283452); conditions: mRNA level, 48 h; actives raise or lower the signal;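 for AC50: TaqMan qRT-PCR signal normalized to ACTB GAPDH and POLR2A housekeeping genes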
Outline: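 Differentiated HepaRG cells in serum-free induction medium were dosed 48 h in duplicate, eight half-log concentrations from 100 uM in 0.5% DMSO. Transcript measured by TaqMan qRT-PCR, normalised to ACTB/GAPDH/POLR2A, fitted bidirectionally against DMSO.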

[6] = read-out: flavin-containing dimethylaniline monooxygenases 3 (FMO3), FMO3 (gene 2328); test: LTEA_HepaRG_FMO3: Life Technologies and Expression Analysis (LTEA) Assay for flavin-containing dimethylaniline monooxygenases 3 (FMO3) using HepaRG (AID 2283453); conditions: mRNA level, 48 h; actives raise or lower the signal;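 for AC50: FMO3 transcript by TaqMan qRT-PCR normalized to ACTB GAPDH and POLR2A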
Outline: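 FMO3 transcript quantified by TaqMan qRT-PCR against three housekeeping genes after 48 h chemical exposure of HepaRG cells. Eight-point half-log series, top 100 uM, 0.5% DMSO vehicle; phenobarbital 1mM induction control; up- or down-regulation fitted.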

[7] = read-out: Cytochrome P450 (CYP1A1), CYP1A1 (gene 1543); test: LTEA_HepaRG_CYP1A1: Life Technologies and Expression Analysis (LTEA) Assay for Cytochrome P450 (CYP1A1) using HepaRG (AID 2283454); conditions: mRNA level, 48 h; actives raise or lower the signal
Outline: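 CYP1A1 transcript levels measured by Fluidigm qRT-PCR against three housekeeping genes, 48 h after chemical dosing of human HepaRG cells (highest concentration 100 uM, half-log steps, 0.5% DMSO vehicle). Gain or loss of signal fitted relative to DMSO.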

[8] = read-out: CFLAR gene, CFLAR (gene 8837); test: LTEA_HepaRG_CFLAR: Life Technologies and Expression Analysis (LTEA) Assay for CFLAR gene using HepaRG (AID 2283455); conditions: mRNA level, 48 h; actives raise or lower the signal
Outline: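 Gain- or loss-of-signal changes in CFLAR transcript were fitted bidirectionally relative to 0.5% DMSO. Cells (HepaRG, duplicate wells) were dosed for 48 h across eight half-log concentrations topping at 100 uM; quantitation by TaqMan qRT-PCR.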

[9] = read-out: Forkhead box O1 (FOXO1), FOXO1 (gene 2308); test: LTEA_HepaRG_FOXO1: Life Technologies and Expression Analysis (LTEA) Assay for Forkhead box O1 (FOXO1) using HepaRG (AID 2283456); conditions: mRNA level, 48 h; actives raise or lower the signal
Outline: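 Using one lot of HepaRG hepatic cells kept in 0.5% DMSO, the team applied test chemicals in duplicate, half-log dilutions from 100 uM, for 48 h. Expression, normalised to ACTB/GAPDH/POLR2A, was compared with vehicle in either direction.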

[10] = read-out: Cyclin D1 (CCND1), CCND1 (gene 595); test: LTEA_HepaRG_CCND1: Life Technologies and Expression Analysis (LTEA) Assay for Cyclin D1 (CCND1) using HepaRG (AID 2283451); conditions: mRNA level, 48 h; actives raise or lower the signal
Outline: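 Expression of CCND1 was quantified by qRT-PCR on Fluidigm arrays using ACTB, GAPDH and POLR2A as reference genes. HepaRG cultures, plated 48 h beforehand, were dosed for 48 h at up to 100 uM (half-log, 8 points) in 0.5% DMSO.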

[11] = CEETOX_H295R_11DCORT: CeeTox H295R High-throughput Steroidogenesis Assay for 11-Deoxycortisol (11DCORT) (AID 2283432); conditions: actives raise or lower the signal
Outline: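 H295R cells prestimulated 48 h with 10 uM forskolin, then exposed 48 h to chemical in 0.1% DMSO. 11-Deoxycortisol in medium quantified by HPLC-MS/MS after MTBE extraction; bidirectional fit versus DMSO. MTT viability read in same wells.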

[12] = CEETOX_H295R_OHPREG: CeeTox H295R High-throughput Steroidogenesis Assay for OH-Pregnenolone (OHPREG) (AID 2283434); conditions: actives raise or lower the signal
Outline: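 Readout: HPLC-MS/MS of 17alpha-hydroxypregnenolone in medium after 48 h chemical exposure of H295R cells pretreated with forskolin. Values fitted bidirectionally relative to DMSO; chemicals reducing viability to 20–70% were retested after 10-fold dilution.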

[13] = CEETOX_H295R_OHPROG: CeeTox H295R High-throughput Steroidogenesis Assay for OH-Progesterone (OHPROG) (AID 2283435); conditions: actives raise or lower the signal
Outline: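 Medium steroid levels read by LC-MS/MS after 48 h chemical treatment (0.1% DMSO) of human adrenal H295R cells that had been forskolin-primed (10 uM, 48 h). Gain or loss fitted against DMSO; MTT cytotoxicity checked per well.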

[14] = CEETOX_H295R_CORTIC: CeeTox H295R High-throughput Steroidogenesis Assay for Corticosterone (CORTIC) (AID 2283437); conditions: actives raise or lower the signal;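 note: corticosterone secreted into medium quantified by mass spectrometry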
Outline: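 Steps: seed H295R, adhere overnight; 10 uM forskolin 48 h; replace with chemical (0.1% DMSO) 48 h; extract medium with MTBE; quantify corticosterone by HPLC-MS/MS; score bidirectionally vs DMSO.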

[15] = CEETOX_H295R_CORTISOL: CeeTox H295R High-throughput Steroidogenesis Assay for Cortisol (AID 2283438); conditions: actives raise or lower the signal
Outline: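 Cortisol measured by HPLC-MS/MS after MTBE extraction of medium from H295R cells exposed 48 h to chemical (0.1% DMSO), following 48 h prestimulation with 10 uM forskolin. Viability assessed by MTT in the same wells.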

[16] = CEETOX_H295R_ESTRONE: CeeTox H295R High-throughput Steroidogenesis Assay for Estrone (AID 2283441); conditions: actives raise or lower the signal
Outline: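 Estrone secreted into medium quantified by LC-MS/MS after dansyl chloride derivatization, following 48 h chemical exposure (0.1% DMSO final) of forskolin-prestimulated (10 uM, 48 h) H295R cells; gain or loss fitted against DMSO; MTT viability in same wells.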

[17] = CEETOX_H295R_PROG: CeeTox H295R High-throughput Steroidogenesis Assay for Progesterone (PROG) (AID 2283442); conditions: actives raise or lower the signal
Outline: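 Progesterone secreted by human H295R cells was measured by LC-MS/MS following 48 h chemical exposure at 0.1% DMSO, preceded by 48 h forskolin (10 uM) stimulation. Same-well MTT viability; cytotoxic concentrations diluted 10- or 100-fold and retested.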

Measured: AC50

Sequence of Peroxisome proliferator-activated receptor gamma (Homo sapiens) (P37231 whole entry, looked up, the tested form may be a part): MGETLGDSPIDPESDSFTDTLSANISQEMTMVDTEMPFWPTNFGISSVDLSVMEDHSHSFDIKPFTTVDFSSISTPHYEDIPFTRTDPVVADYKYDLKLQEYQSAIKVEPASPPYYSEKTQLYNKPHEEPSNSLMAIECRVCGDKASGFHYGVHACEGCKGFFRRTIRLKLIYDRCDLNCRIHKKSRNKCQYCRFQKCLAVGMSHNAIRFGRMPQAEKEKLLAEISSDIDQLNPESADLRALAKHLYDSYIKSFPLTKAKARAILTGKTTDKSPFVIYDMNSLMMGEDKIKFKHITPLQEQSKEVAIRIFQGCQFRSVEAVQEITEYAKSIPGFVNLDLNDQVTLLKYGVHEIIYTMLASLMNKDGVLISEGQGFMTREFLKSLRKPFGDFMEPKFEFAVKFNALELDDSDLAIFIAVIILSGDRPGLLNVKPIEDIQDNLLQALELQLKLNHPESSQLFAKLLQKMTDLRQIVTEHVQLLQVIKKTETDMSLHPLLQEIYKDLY

CCCCCCCCCCCCN1CCCC1=O
inactive: [1] | [2] | [3] | [4] | [5] | [6] | [8] | [9]
active: [7] 68.2 µM

CCCCCCC(=O)O
inactive: [2] | [3] | [4] | [5] | [6] | [8] | [9]
active: [7] 59.9 µM

CCN(CC)CCNc1ccc(CNC=O)c2sc3ccc(OC)cc3c(=O)c12
active: [5] 17.5 µM | [6] 34.6 µM | [7] 4.07 µM | [8] 27.5 µM | [9] 13.3 µM
inactive: [1] | [2] | [3] | [4] | [10]

CCCCC(CC)COC(=O)CCCCC(=O)OCC(CC)CCCC (centres undefined)
not listed: [11] | [12] | [13] | [14] | [15] | [16] | [17]
inactive: all other assays above

CC[C@H](c1ccc(O)cc1)[C@@H](CC)c1ccc(O)cc1
active: [2] 89.3 µM | [3] 62.4 µM | [4] 89.8 µM | [5] 78.4 µM | [6] 79.9 µM | [8] 75.7 µM | [9] 78.5 µM
inactive: [1] | [7]

NC(=O)N1C(=O)C(C(=O)c2cc(Cl)cs2)c2cc(F)c(Cl)cc21 (centres undefined)
inactive: [1] | [2] | [4] | [8]
active: [3] 28.7 µM | [5] 25.1 µM | [6] 20 µM | [7] 3.31 µM | [9] 12.6 µM

c1ccc2c(c1)Cc1ccccc1-2
inactive: [1] | [2] | [3] | [4] | [5] | [6] | [8] | [9]
active: [7] 50 µM

CCCCCCCCC(=O)O
not listed: [1]
inactive: all other assays above

CCCCOCCO
inactive: [1] | [2] | [3] | [4] | [5] | [6] | [8] | [9]
active: [7] 50 µM

ClC1=C(Cl)C(Cl)(Cl)C(Cl)=C1Cl
not listed: [11] | [12] | [13] | [14] | [15] | [16] | [17]
inactive: all other assays above

COCC(C)OCC(C)O (centres undefined)
inactive: [1] | [2] | [3] | [4] | [5] | [6] | [8] | [9]
active: [7] 50 µM

CC(=O)CC(C)(C)O
not listed: [11] | [12] | [13] | [14] | [15] | [16] | [17]
inactive: all other assays above

CC(C)CCCCCCOC(=O)CCCCC(=O)OCCCCCCC(C)C
active: [7] 50 µM
inactive: [1] | [2] | [3] | [4] | [5] | [6] | [8] | [9]

Cc1cc(CCN2CCN(c3nsc4ccccc34)CC2)cc2c1NC(=O)CC2(C)C
inactive: [1] | [2] | [10] | [8] | [9]
active: [4] 76.7 µM | [5] 73.4 µM | [6] 77.8 µM | [7] 7.65 µM

CC(C)(C)c1cccc(C(C)(C)C)c1O
inactive: [1] | [2] | [4] | [10] | [5] | [6] | [7] | [8] | [9]

CC(C)(C)c1ccc(O)c(C(C)(C)C)c1
inactive: [1] | [2] | [4] | [5] | [6] | [7] | [8] | [9]
active: [3] 0.00316 µM
